Assay results as given in PubChem BioAssay AID720513 (Broad Institute, 2013).
Among all 2,100 compounds or so, about 480 (23%) were called active. Not shown: some 5% with an inconclusive outcome.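 How the source made its calls: active means fitted curve reaches 40% activation at or below the top valid concentration, in every replicate test; inconclusive means replicate tests disagree on the call; inactive means the rest, including activity in the opposite direction.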 These entries were drawn from the full list. Potency and affinity values are given separately.

Test: PGC1a acetylation increase, cellular AlphaLISA – cell-based, cherry-picked samples, set 6, dose response (AID 720513);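 further: cells made to overexpress flag tagged PGC1a plus GCN5 acetyltransferase by viral infection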
Settings: U2OS PGC1a acetylation AlphaLISA, overnight, 0 = neutral, -100 = inhibitor control; series mostly up to 19.5 µM; activation (acetylation increase): at the top concentration

Activation (acetylation increase), inactive:
Cc1noc(C)c1NC(=O)N(C)C[C@@H]1OCCCC[C@@H](C)Oc2ccc(N(C)C)cc2C(=O)N([C@@H](C)CO)C[C@H]1C -4.29%
COc1ccc(C(=C(CC(=O)O)C(=O)OC(C)(C)C)c2cc(OC)c(OC)c(OC)c2)cc1OC -5.87%
CCCOc1ccc(/C=C/C(=O)O)cc1OC 5.41%
CN(C)C(=O)C[C@H]1CC[C@H](NC(=O)C2CCC2)[C@@H](CO)O1 15.4%
COc1ccc2cc3c(N)nn(C(=O)c4ccccc4Cl)c3nc2c1 -23.1%
COc1ccc(NCc2nnc(SCC(=O)Nc3cc(C)cc(C)c3)o2)cc1 21.1%
CCc1c(C)nc(SCC(=O)Nc2ccc3c(c2)OCCO3)[nH]c1=O -2.04%
CCN1C(=O)c2cccc3c(S(=O)(=O)Nc4ccccn4)ccc1c23 17.1%
Cc1ccc(O)c(NC(=O)c2ccc3c(c2)C(=O)N(CC(C)C)C3=O)c1 4.64%
CCN1CCN(C(=O)c2c(-c3c(F)cccc3Cl)noc2C)CC1 -1.69%
C[C@H](CO)N1C[C@H](C)[C@H](CN(C)C(=O)NC2CCCCC2)Oc2cc(C#Cc3ccc(F)cc3)ccc2S1(=O)=O -65.8%
Nc1ccccc1-c1ccn[nH]1 0.587%
CC1=NN(C(=O)c2ccc(C)cc2)C(O)(C(F)(F)OC(F)(F)F)C1 (centres undefined) 11.7%
O=C(c1ccco1)N1N=C(c2ccc(Cl)cc2)CC1(O)C(F)(F)F (centres undefined) -31.7%
COc1ccc(C(C)(O)c2nc(-c3cccc(O)c3)cs2)cc1 (centres undefined) -1.9%
COc1ccc(-c2ccc(CCC(=O)O)n2NC(=O)c2ccc(C(C)(C)C)cc2)cc1 -0.816%
O=C(Nc1ccc(F)cc1)N[C@H]1C=C[C@H](CC(=O)N2CCCCC2)O[C@H]1CO 26.6%
COc1cccc(-c2cc(C(=O)NCCCn3ccnc3)no2)c1 33.2%
CCSc1ccccc1C(=O)NCCCn1ccnc1 5.32%
Cc1ccccc1-c1nc(C(=O)NCC2CCCO2)cc2c1[nH]c1ccccc12 (centres undefined) -55.2%
C[C@@H]1CN([C@@H](C)CO)S(=O)(=O)c2ccc(-c3ccc(F)cc3)cc2O[C@H]1CN(C)C(=O)C1CCCCC1 -61.4%
C#CCN(C[C@@H]1[C@@H](OC(=O)NC2CCCC2)[C@@H](OC(=O)NC2CCCC2)Cn2c(=O)ccc(=O)n21)S(=O)(=O)c1ccc(C)cc1 -92%
O=C1N(Cc2ccccc2)Cc2ccccc2[C@@H]2OC(c3ccc(OCCCO)cc3)=N[C@]12Cc1ccccc1 1.25%
CCCC#Cc1ccc2c(c1)O[C@@H](CN(C)C(=O)C1CC1)[C@@H](C)CN([C@@H](C)CO)S2(=O)=O 3.55%
COC(c1ccccc1)c1nnc(CCC(=O)N(C)C(C2CC2)C2CC2)o1 (centres undefined) -12.5%
COCC(=O)NCc1nc2ccccc2n1Cc1ccccc1F -16.1% [at 10 µM]
COCCNC(=O)C(c1ccc(F)cc1)N(Cc1ccco1)C(=O)CCC(=O)Nc1nccs1 (centres undefined) 6.62%
COc1ccc2cc3cc(C(=O)NCc4cccs4)oc3nc2c1 -4.04%
CCCCn1nc(NC(=O)c2cccs2)c2cc3ccccc3nc21 54.1%
CN(C)c1ccc(C(=O)NC2(N3CCC3=O)CCCC2)cc1 29%
CCOC(=O)N1CCN(C(=O)c2cc(Cl)c(Cl)cc2C(=O)O)CC1 -24.4%
Clc1ccc(CSc2nnc(-c3cccnc3)n2Cc2ccco2)c(Cl)c1 38.7%
CCOC(=O)C1=C(C)N=c2s/c(=C\c3cccc(OCC(=O)O)c3)c(=O)n2C1c1ccccc1OC (centres undefined) 22.3%
Cc1noc(C)c1S(=O)(=O)Nc1cccc2c1O[C@@H](CN(C)Cc1ccncc1)[C@@H](C)CN([C@@H](C)CO)C2=O -8.63%
C[C@H](CO)N1C[C@H](C)[C@H](CN(C)Cc2ccc(C(=O)Nc3ccccc3N)cc2)Oc2c(NC(=O)c3cnccn3)cccc2C1=O -22.5%
C[C@@H]1CN([C@H](C)CO)C(=O)c2cc(NC(=O)Cc3ccccc3)ccc2O[C@@H]1CN(C)Cc1ccncc1 -2.98%
Cc1noc(C)c1NC(=O)Nc1cccc2c1O[C@H](CN(C)Cc1ccc(Oc3ccccc3)cc1)[C@H](C)CN([C@@H](C)CO)C2=O -33.3%
C[C@@H]1CN([C@H](C)CO)C(=O)c2cc(NS(=O)(=O)c3ccc(F)cc3)ccc2O[C@H]1CN(C)Cc1ccc(C(F)(F)F)cc1 13.5%
C[C@H](CO)N1C[C@H](C)[C@@H](CN(C)Cc2ccc(C(F)(F)F)cc2)Oc2ccc(NS(=O)(=O)c3ccc(F)cc3)cc2C1=O 8.36% [at 21 µM]
C[C@H]1CN([C@@H](C)CO)C(=O)c2cccc(NC(=O)C3CCCCC3)c2O[C@H]1CN(C)Cc1ccc(C(=O)Nc2ccccc2N)cc1 264% [at 10 µM]
COc1ccc(CN(C)C[C@H]2Oc3c(NC(=O)CCCCCC(=O)Nc4ccccc4N)cccc3C(=O)N([C@H](C)CO)C[C@@H]2C)cc1 9.2% [at 21 µM]
C[C@@H]1CN([C@@H](C)CO)C(=O)CCCn2cc(nn2)CO[C@H]1CN(C)Cc1ccc2c(c1)OCO2 9.96% [at 21 µM]
O=C(C[C@@H]1C=C[C@@H](NC(=O)CN2CCOCC2)[C@H](CO)O1)NC1CCCCC1 5.29%
CSc1nc(SC)c2c3c(oc2n1)COC(C)(C)C3 18.7%
COCC#Cc1ccc2c(c1)O[C@H](CN(C)C(=O)CN(C)C)[C@@H](C)CN([C@@H](C)CO)S2(=O)=O 1.49%
CCC(=O)N1CCc2cc(OC)c(OC)cc2C1COc1ccc(C(=O)OC)cc1 (centres undefined) 28.5%
CCC(=O)N(C)C[C@@H]1Oc2ncc(C#CCc3ccccc3)cc2C(=O)N([C@H](C)CO)C[C@@H]1C -52.8%
C[C@@H]1CN([C@H](C)CO)C(=O)c2cccc(NC(=O)c3nc4ccccc4s3)c2O[C@@H]1CN(C)CC1CCCCC1 -33.2%
C[C@H]1CN([C@@H](C)CO)C(=O)c2cccc(NC(=O)c3nc4ccccc4s3)c2O[C@H]1CN(C)Cc1ccc(C(=O)Nc2ccccc2N)cc1 60.2%
CN(c1ccccc1)S(=O)(=O)c1ccc(Cl)nc1 -0.798%
O=C(/C=C/c1ccccc1)CC(O)(c1ccccc1)C(F)(F)F (centres undefined) 27.6% [at 10 µM]
CCN(CC)S(=O)(=O)c1ccc(C(=O)N(c2ccccc2)C2C=CS(=O)(=O)C2)cc1 (centres undefined) -8.54%
CNC[C@@H](CC1CCCCC1)NC[C@H](CC(C)C)NCCc1cccc(C(F)(F)F)c1 -101%
Cc1cc(NS(=O)(=O)c2ccc(NC(=O)COc3c(C)cc(Br)cc3C)cc2)no1 19.4%
